Six compounds from PubChem BioAssay (NCATS) can be followed below.

A short description of assay [1]: Validation of Assay for Modulators of Lamin A Splicing (AID 1459; active = well fitted curve in the direction sought with a large enough effect in the signal ratio; the % refers to the signal ratio;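 also: cells exposed to compound for two days before reading; 0% is about no effect; ratio rise marks activators and ratio drop marks inhibitors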). A digest of the protocol:
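S3 HeLa cells stably expressing a lamin A-EGFP splicing minigene and DsRed2 were seeded at 600 cells/well in Opti-MEM with 2% FBS, pin-dosed, and incubated 48 hrs at 37 °C, 5% CO2. Laser-scanning cytometry (488 nm) gave GFP/RFP total intensity ratio.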

The nature of assay [2]: qHTS Assay for Lipid Storage Modulators (AID 1519; calls by dose curve; as to activity change, negative = inhibition: % is scaled to controls: 0 for no effect and ±100 for the full control effect). Particulars: Drosophila S3 cells, BODIPY lipid droplet/cell ratio, laser cytometry, cells loaded with oleic acid. A digest of the protocol: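 Cells seeded at 5,000 per well were treated with compounds over a concentration series and loaded with oleic acid (400 uM, as added). Lipid droplet fluorescence (488 nm excitation, 500-530 nm channel) was read by laser-scanning cytometry and normalized to 20 uM Triacsin C.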
(In general: In qHTS, concentration-response curves come from the screen itself.)

The target of assay [3] is DNA repair nuclease/redox regulator APEX1 (Homo sapiens) (UniProt P27695). Nature of the assay: qHTS Validation Assay for Inhibitors of the Human Apurinic/apyrimidinic Endonuclease 1 (APE1) (AID 1705;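 also: TAMRA fluorescence gain over two minutes as APE1 cuts a quenched THF abasic duplex; % is scaled to controls: 0 for no effect and ±100 for the full control effect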). A digest of the protocol: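 Human APE1 was preincubated with compound for 15 min at room temperature, then 50 nM (final) THF-abasic double-stranded DNA substrate bearing 5'-TAMRA and 3'-BHQ-2 was added. Incision-driven fluorescence rise (ex 525/em 598 nm) was read kinetically.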

Assay [4] in a line: Counterscreen for APE1 Inhibitors: Fluorescent Dye Displacement Validation Assay (AID 1707).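 Also: plate controls were ThO with dsDNA and no compound for no effect and ThO without dsDNA for full effect.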 A digest of the protocol: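 ThO 250 nM + dsDNA 50 nM (THF abasic site, 5'-TAMRA), Tris-HCl pH7.5/50mM NaCl/2 mM MgCl2/0.01% Tween-20; compounds pin-transferred; ex 480/em 540 nm endpoint. Neutral = no compound; no-DNA ThO wells = negative control.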
Assay [5] is described as follows: qHTS for differential inhibitors of proliferation of Plasmodium falciparum line 3D7 (AID 1876). Also: potency is read from the fitted curve at half-maximal effect.
Assay [6] can be described thus: qHTS for differential inhibitors of proliferation of Plasmodium falciparum line Dd2 (AID 1882).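 Also: compound exposure of 72 h on infected erythrocytes; plate controls were DMSO vehicle for no effect and 0.29 µM artemisinin for full effect; nearly all actives have a fitted effect of over 65% in size.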 The following applies: Potency: Plasmodium falciparum Dd2 proliferation inhibition. A digest of the protocol: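 SYBR Green I DNA fluorescence read-out, ex 485/em 535 nm. Signals were normalized to 0.29 uM artemisinin and DMSO wells, then corrected using vehicle-only plates flanking each stack. Parasite growth ran 72 h in erythrocytes before lysis.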

A short description of assay [7]: qHTS for differential inhibitors of proliferation of Plasmodium falciparum line W2 (AID 1883).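 Also: parasites grown with compound for 72 h before lysis and staining.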 Also: potency is read from the fitted curve at half-maximal effect.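 As to activity change, negative = inhibition: 0% = vehicle wells and -100% = control inhibitor wells.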 Particulars: Potency: Plasmodium falciparum W2 proliferation inhibition.
For assay [8], the target named is Ferritin light chain (Equus caballus) (UniProt P02791). The experiment in a line: qHTS Validation Assay for Identification of Novel General Anesthetics (AID 2323). Also: % is scaled to controls: 0 for no effect and ±100 for the full control effect. A digest of the protocol:
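Competitive displacement of profluorescent 1-aminoanthracene (1-AMA, 50% saturated solution in PBS) from 10 uM horse-spleen apoferritin. Compounds incubated 10 min at room temperature; fluorescence read at 380 nm excitation/535 nm emission, normalized to free 1-AMA and complex, fitted with four-parameter Hill equation.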

The target of assay [9] is ATP-dependent DNA helicase Q1 (Homo sapiens) (UniProt P46063). Nature of the assay: qHTS Validation Assay for Inhibitors of RecQ-Like Dna Helicase 1 (RECQ1) (AID 2353).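 Also: plate controls were DMSO vehicle for no effect and enzyme-free control for full effect.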 A digest of the protocol: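 50 nM RECQ1T1 preincubated 15 min with compound in Tris pH 8.0 buffer with MgCl2, DTT, Tween-20 and 2.5 ug/ml poly(dI-dC); started with 200 nM TAMRA/BHQ-2 forked duplex and 2 mM ATP. Unwinding read as fluorescence (525/598 nm), two reads 2 h apart.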

Assay [10] deals with RecQ-like DNA helicase BLM (Homo sapiens) (UniProt P54132). The experiment in a line: qHTS Validation Assay for Inhibitors of Bloom's syndrome helicase (BLM) (AID 2364).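 Also: plate controls were DMSO vehicle for no effect and enzyme-free control for full effect.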 An outline of the steps: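 BLM 50 nM in 25 mM Tris-HCl pH 8.0, 5 mM NaCl, 2 mM MgCl2, 1 mM DTT, 0.01% Tween-20, 2.5 ug/ml poly(dI-dC); 15 min cpd preinc, RT. Start: 200 nM forked DNA + 2 mM ATP (final). TAMRA read, 2 reads 2 h apart.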

The nature of assay [11]: High Content Imaging Cell-Based qHTS for Inhibitors of the mTORC1 Signaling Pathway in MEF (Tsc2-/-, p53-/-) Cells (AID 2666).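 Also: percent of cells scored positive for phospho-rpS6 Ser235/236 immunostaining by imaging.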 A digest of the protocol: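 Read-out: % positive cells per well, with thresholds from highest- and lowest-signal wells, based on phospho-rpS6 (Ser235/236) intensity normalized to Hoechst nuclear stain. Cells: Tsc2-/-, p53-/- MEFs carrying empty vector; compound 24 hrs, 37 degree Celsius.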

Assay [12] can be described thus: High Content Imaging Cell-Based qHTS for Inhibitors of the mTORC1 Signaling Pathway in MEF Cells (AID 2667).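 Also: Tsc2-/- p53-/- MEFs stably re-expressing wild-type Tsc2 exposed 24 h; plate controls were DMSO wells for no effect and rapamycin control wells for full effect.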 A digest of the protocol:
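MEF (Tsc2-/-, p53-/-, WT Tsc2 re-expressed); cpd 24 h, 37 °C; PFA fix; Alexa-488 anti-p-rpS6 Ser235/236, PI, Hoechst; IN Cell imaging; Hoechst/Alexa-488 intensity ratio; % active cells, thresholds set from rapamycin and DMSO wells.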

For assay [13], the target named is Endonuclease 4 (Escherichia coli (strain K12)) (UniProt P0A6C1). Nature of the assay: Counterscreen for APE1 Inhibitors: qHTS Validation Assay for Inhibitors of Endonuclease IV (AID 1708). Also: % is scaled to controls: 0 for no effect and ±100 for the full control effect. A digest of the protocol: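 2 nM enzyme was preincubated with compounds for 15 min at room temperature in 50 mM Tris-HCl pH 7.5, 50 mM NaCl, 2 mM MgCl2, 1 mM DTT, 0.01% Tween-20. 50 nM THF-abasic TAMRA/BHQ-2 duplex substrate started the reaction.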
Background: The purpose of a counterscreen is to sort out artefacts and off-target activity.

A short description of assay [14]: qHTS for differential inhibitors of proliferation of Plasmodium falciparum line 7G8 (AID 1815).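 Also: parasite growth measured after three days of incubation.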 Also: potency is read from the fitted curve at half-maximal effect.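 As to activity change, negative = inhibition: plate controls were vehicle wells for no effect and reference inhibitor wells for full effect.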
A short description of assay [15]: qHTS for differential inhibitors of proliferation of Plasmodium falciparum line GB4 (AID 1816).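 Also: parasite growth measured after 72 h incubation.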 Also: potency is read from the fitted curve at half-maximal effect.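 As to activity change, negative = inhibition: 0% = vehicle DMSO and -100% = reference inhibitor.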 Particulars: Potency: Plasmodium falciparum GB4 proliferation inhibition.
A short description of assay [16]: qHTS for differential inhibitors of proliferation of Plasmodium falciparum line D10 (AID 1877).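 Also: parasites grown with compound for 72 h before DNA staining; plate controls were vehicle wells for no effect and reference inhibitor wells for full effect.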
Assay [17] in a line: qHTS for differential inhibitors of proliferation of Plasmodium falciparum line HB3 (AID 1886).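 Also: parasites grown with compound for 72 h before SYBR Green readout.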 Also: potency is read from the fitted curve at half-maximal effect.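 As to activity change, negative = inhibition: plate controls were vehicle for no effect and reference inhibitor for full effect.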 The following applies: Potency: Plasmodium falciparum HB3 proliferation inhibition.
The nature of assay [18]: qHTS Assay for Modulators of Human Peripheral Myelin Protein 22 (PMP22) Expression/Activity (AID 1967; active = well fitted curve in the direction sought with a large enough effect in the signal ratio; the % refers to the signal ratio;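 also: 0% = untreated cells and 100% end not stated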). An outline of the steps:
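MSC80 mouse Schwann cells stably carrying Pmp22 promoter–green click beetle luciferase plus EF-alpha–red luciferase control were dosed for 24h at 37 °C. Dual-colour luminescence was filter-overlap corrected; %Activity came from green/red ratio versus untreated cells.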

Assay [19] can be described thus: Cytometric Cell-Based qHTS for Inhibitors of the mTORC1 Signaling Pathway in MEF (Tsc2-/-, p53-/-) Cells (AID 2660).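 Also: percent of cells above a phospho-rpS6 to PI ratio cutoff in each well; plate controls were DMSO for no effect and rapamycin for full effect.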 A digest of the protocol:
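Percent of cells positive for normalized phospho-S6 staining is reported, with the cutoff set from rapamycin (7.5 nM) versus DMSO wells. Tsc2-/-, p53-/- MEFs received compound for 24 hrs.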

The mark [20] stands for this setting: measured here: cell count channel max response.
The mark [21] stands for this setting: measured here: lipid channel max response.

Values joined by “and” are separate entries in the source; they are usually repeats but may differ in a detail not shown here. Identical values can stand only once. Results filed as inconclusive are left out. Active and inactive are the calls of the source. Unless noted, calls follow the shape of the dose curve; as a rule, active = well fitted curve in the direction sought with a large enough effect; inconclusive = small, poorly fitted or top-dose-only effect, or another doubt; inactive = no such curve, though single readings can be large; an effect the other way counts as inactive or inconclusive.

Ferritin light chain (Equus caballus), sequence (P02791 2-175 limits assumed): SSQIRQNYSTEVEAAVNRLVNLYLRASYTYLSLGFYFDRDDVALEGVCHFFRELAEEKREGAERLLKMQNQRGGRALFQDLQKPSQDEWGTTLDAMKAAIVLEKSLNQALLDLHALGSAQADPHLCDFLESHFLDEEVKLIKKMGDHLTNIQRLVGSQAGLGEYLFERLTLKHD
ATP-dependent DNA helicase Q1 (Homo sapiens), sequence (P46063 whole entry, looked up): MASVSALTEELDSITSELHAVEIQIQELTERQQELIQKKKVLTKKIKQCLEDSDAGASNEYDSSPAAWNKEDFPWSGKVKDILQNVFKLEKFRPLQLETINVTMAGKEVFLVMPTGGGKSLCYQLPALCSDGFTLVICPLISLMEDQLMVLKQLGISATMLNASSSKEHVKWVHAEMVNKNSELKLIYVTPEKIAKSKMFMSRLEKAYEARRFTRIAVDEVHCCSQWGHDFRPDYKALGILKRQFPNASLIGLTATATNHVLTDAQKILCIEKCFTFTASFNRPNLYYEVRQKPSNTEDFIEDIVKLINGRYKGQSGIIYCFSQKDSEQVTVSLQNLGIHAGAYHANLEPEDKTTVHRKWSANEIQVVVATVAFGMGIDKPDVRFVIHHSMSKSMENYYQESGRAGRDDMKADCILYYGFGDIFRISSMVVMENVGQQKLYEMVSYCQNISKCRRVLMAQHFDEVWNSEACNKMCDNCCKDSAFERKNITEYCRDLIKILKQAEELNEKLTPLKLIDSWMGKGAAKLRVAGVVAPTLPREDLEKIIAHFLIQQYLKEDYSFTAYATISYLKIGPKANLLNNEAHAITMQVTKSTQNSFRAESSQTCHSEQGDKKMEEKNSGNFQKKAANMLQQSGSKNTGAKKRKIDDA
RecQ-like DNA helicase BLM (Homo sapiens), sequence (P54132 whole entry, looked up): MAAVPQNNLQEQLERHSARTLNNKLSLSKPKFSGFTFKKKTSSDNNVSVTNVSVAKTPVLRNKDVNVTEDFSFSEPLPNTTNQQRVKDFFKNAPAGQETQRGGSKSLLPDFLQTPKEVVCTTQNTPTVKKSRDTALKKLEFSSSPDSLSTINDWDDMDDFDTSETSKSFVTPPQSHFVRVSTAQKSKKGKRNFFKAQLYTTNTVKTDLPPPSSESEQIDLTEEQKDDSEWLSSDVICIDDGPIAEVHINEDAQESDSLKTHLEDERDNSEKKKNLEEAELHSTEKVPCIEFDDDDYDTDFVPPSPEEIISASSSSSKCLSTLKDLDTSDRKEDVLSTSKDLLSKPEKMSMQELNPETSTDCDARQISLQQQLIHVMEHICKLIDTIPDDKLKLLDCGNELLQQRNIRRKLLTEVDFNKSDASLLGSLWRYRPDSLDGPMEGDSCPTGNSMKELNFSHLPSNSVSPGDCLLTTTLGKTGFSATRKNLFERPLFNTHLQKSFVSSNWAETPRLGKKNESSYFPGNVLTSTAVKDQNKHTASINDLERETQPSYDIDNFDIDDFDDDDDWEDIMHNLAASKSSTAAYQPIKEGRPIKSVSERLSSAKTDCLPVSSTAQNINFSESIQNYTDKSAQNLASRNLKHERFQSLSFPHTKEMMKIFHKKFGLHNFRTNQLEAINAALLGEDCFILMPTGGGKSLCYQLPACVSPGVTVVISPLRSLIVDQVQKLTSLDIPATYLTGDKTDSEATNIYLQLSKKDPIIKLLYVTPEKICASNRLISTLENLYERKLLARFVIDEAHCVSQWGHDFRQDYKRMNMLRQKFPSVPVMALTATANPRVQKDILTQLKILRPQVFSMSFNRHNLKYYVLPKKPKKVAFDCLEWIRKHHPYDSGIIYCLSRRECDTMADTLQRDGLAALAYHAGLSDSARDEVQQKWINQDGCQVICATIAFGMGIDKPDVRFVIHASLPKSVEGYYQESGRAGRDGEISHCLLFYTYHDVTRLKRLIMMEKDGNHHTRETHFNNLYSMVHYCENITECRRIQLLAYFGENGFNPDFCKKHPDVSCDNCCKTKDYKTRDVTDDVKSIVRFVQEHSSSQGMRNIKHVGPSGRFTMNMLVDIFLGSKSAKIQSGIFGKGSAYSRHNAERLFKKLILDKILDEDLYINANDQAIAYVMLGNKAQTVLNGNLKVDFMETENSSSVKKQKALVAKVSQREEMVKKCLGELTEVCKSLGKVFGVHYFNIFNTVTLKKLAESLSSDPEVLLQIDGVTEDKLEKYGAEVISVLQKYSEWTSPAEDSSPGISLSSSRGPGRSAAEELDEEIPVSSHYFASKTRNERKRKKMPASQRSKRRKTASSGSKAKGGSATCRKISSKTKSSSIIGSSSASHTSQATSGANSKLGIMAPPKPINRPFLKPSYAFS
DNA repair nuclease/redox regulator APEX1 (Homo sapiens), sequence (P27695 whole entry, looked up): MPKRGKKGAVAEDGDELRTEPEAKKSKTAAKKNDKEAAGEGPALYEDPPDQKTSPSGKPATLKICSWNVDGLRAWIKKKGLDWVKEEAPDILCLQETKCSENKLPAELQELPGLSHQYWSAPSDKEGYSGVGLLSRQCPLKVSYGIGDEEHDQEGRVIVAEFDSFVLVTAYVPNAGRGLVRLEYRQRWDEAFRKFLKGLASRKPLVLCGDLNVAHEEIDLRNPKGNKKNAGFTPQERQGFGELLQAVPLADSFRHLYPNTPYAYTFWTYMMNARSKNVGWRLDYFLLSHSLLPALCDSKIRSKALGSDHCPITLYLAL

Take `C#CCOC(=O)C1=CCCN(C)C1`: the outcome in assay [1], in assay [8] and in assay [9] was inactive. Moreover, in assay [2] (at 57.5 µM (top of the series)), the activity change, negative = inhibition is 6% (inactive). For the same compound, the max response in assay [2] (setting [20]) was found to be 13.4%; in [2] (setting [21]) it was 20.6%. In addition, the Potency entry in assay [3], in assay [4], in [6], in [10], in [11] and in [12] was “inactive” in each case. The Potency in assay [5] is 12.6 µM (active); in [7] it was 15.8 µM (active).

With `O=C(O)[C@@H]1CCN1`, the outcome in assay [1], in [18], in assay [8] and in assay [9] was inactive. Also, the activity change, negative = inhibition in [2] (at 57.5 µM (top of the series)) was 1.64% (inactive). Moreover, the max response in [2] (setting [20]) is -13.5%; in assay [2] (setting [21]), -13.6%. Further, the Potency entry in [3], in [4], in assay [13], in assay [14], in assay [15] and in [5] was “inactive” throughout. Moreover, the Potency result in [16], in assay [6], in assay [7], in assay [17], in assay [11] and in assay [12] was “inactive” throughout.

Take `Cc1nccc2c1[nH]c1ccccc12`: the compound was called inactive in assay [1] and in [9]. In addition, the activity change, negative = inhibition in [2] (at 25.7 µM (top of the series)) is 0.405% (inactive); in assay [2] (at 57.5 µM (top of the series)), 2.54% (inactive). Moreover, the max response is 6.61% and 77.2% in assay [2] (setting [20]); 6.19% and 80.2% in [2] (setting [21]). In addition, the Potency result in assay [4], in assay [13], in assay [6], in assay [10], in [19] and in [11] was “inactive” each time. In addition, the Potency result in assay [12] was “inactive”. Also, the Potency in assay [14] is 14.1 µM (active); in assay [15], 12.6 µM (active); in assay [7], 10 µM (active); in assay [17] it was 11.2 µM (active).

As to `CN1C2CCC1CC(OC(=O)c1cc(Cl)cc(Cl)c1)C2` (centres undefined), the result in assay [1], in assay [8] and in assay [9] was inactive. Besides, the Potency entry in [3], in [4], in assay [13], in [6], in assay [10] and in [11] was “inactive” in each case. The Potency entry in assay [12] was “inactive”. In addition, the Potency in [14] was 6.31 µM (active); in assay [15], 12.6 µM (active); in assay [5] it was 10 µM (active); in assay [7], 8.91 µM (active).

`O=C1CCCN1CC#CCN1CCCC1`: the compound was classed as inactive in assay [1], in assay [18], in assay [8] and in [9]. The activity change, negative = inhibition in [2] (at 57.5 µM (top of the series)) is 5.07% (inactive) and 8.93% (inactive) and 0.711% (inactive). The max response in assay [2] (setting [20]) was 5.66% and 4.2% and 20.8%; in assay [2] (setting [21]) it was 13% and 25.8% and 21.1%. Moreover, the Potency entry in [3], in assay [4], in [13], in [14], in [15] and in assay [5] was “inactive” in each case. The Potency result in [16], in [6], in [7], in assay [17], in [11] and in assay [12] was “inactive” throughout.

Turning to `Cn1cnc(CCN)c1`, the compound was classed as inactive in [1], in assay [18], in assay [8] and in assay [9]. For the same compound, in [2] (at 57.5 µM (top of the series)), the activity change, negative = inhibition was 1.27% (inactive). Moreover, the max response in assay [2] (setting [20]) was 34.2%; in [2] (setting [21]), 35.2%. Moreover, the Potency result in assay [3], in [4], in assay [13], in [14], in assay [15] and in [5] was “inactive” in each case. Further, the Potency result in [16], in assay [6], in assay [7], in assay [17], in [10] and in [19] was “inactive” in each case. Further, the Potency result in [11] and in assay [12] was “inactive” in each case.
